# From PMC7862700, “An all-to-all approach to the identification of sequence-specific readers for epigenetic DNA modifications on cytosine”
# How the values were obtained:
# Assay in all cases: DAPPL (digital affinity profiling via proximity ligation, sequencing); 10 mM Tris-HCl pH 7.5, 50 mM NaCl, 1 mM DTT, 4% glycerol, room temperature, 30 min; GST-TFs on glutathione beads, 16-mer random dsDNA library, 0.1% formaldehyde crosslink after washing; high values mean tight binding
# Details in all cases: protein: recombinant; tags: N-terminal GST; dsDNA, one strand shown
# [1] = molecular target: ETV1 (Homo sapiens, UniProt P50549 1-477)
# How it was run: (§1)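 Yeast served to express human transcription factors as GST fusions, which were then captured on glutathione beads and labelled with DNA barcodes. Pooled with a tag-only sample, they were incubated with 200 nmole of a 16-mer random double-stranded DNA library for 30 min at room temperature in Tris/NaCl/DTT/glycerol buffer, washed, crosslinked with 0.1% formaldehyde, ligated by proximity, amplified by PCR and sequenced. Dividing each hexamer's read frequency for a factor by its frequency for the tag-only sample gives the binding signal.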
# [2] = molecular target: T1, ERF (Homo sapiens, UniProt P50548 1-548)
# T1 sequence: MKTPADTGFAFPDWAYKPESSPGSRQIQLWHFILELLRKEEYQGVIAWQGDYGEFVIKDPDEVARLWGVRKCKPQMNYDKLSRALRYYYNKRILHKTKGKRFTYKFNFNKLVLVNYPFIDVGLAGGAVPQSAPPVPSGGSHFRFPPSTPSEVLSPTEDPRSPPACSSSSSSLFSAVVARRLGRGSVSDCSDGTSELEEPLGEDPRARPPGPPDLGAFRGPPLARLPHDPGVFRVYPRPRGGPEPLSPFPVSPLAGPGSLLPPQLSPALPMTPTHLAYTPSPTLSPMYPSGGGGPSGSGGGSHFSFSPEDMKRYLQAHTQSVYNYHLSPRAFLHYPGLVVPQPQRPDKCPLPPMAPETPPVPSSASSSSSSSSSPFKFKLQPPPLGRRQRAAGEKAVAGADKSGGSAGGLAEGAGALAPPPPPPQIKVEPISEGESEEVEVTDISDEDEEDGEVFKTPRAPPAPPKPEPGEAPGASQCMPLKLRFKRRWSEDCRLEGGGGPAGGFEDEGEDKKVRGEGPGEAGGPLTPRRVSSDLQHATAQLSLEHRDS
# How it was run: as §1
# [3] = molecular target: T2, ETV3L (Homo sapiens, UniProt Q6ZN32 1-361)
# T2 sequence: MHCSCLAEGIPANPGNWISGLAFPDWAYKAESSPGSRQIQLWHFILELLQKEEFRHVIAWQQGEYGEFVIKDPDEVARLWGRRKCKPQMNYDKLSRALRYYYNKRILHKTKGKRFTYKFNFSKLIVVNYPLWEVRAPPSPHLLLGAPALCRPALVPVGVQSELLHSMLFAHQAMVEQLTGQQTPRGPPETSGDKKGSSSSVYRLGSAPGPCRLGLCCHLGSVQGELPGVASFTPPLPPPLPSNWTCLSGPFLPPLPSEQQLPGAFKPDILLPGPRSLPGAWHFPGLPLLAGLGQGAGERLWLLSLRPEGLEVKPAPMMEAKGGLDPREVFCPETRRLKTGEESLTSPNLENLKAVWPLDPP
# How it was run: as §1
# [4] = molecular target: T3, ETS2 (Homo sapiens, UniProt P15036 1-469)
# T3 sequence: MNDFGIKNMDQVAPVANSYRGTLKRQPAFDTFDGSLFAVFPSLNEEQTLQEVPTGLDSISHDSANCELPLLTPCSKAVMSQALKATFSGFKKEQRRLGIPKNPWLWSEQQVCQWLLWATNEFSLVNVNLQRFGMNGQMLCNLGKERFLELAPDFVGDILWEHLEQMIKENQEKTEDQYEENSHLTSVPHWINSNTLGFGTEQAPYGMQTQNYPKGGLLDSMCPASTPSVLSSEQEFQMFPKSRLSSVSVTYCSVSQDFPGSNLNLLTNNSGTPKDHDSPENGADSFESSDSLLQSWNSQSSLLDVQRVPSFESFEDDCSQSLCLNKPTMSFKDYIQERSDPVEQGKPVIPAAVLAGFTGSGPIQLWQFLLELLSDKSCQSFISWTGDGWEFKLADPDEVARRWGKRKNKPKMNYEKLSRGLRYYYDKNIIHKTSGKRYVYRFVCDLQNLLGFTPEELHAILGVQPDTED
# How it was run: as §1
# [5] = molecular target: T4, SPDEF (Homo sapiens, UniProt O95238 1-335)
# T4 sequence: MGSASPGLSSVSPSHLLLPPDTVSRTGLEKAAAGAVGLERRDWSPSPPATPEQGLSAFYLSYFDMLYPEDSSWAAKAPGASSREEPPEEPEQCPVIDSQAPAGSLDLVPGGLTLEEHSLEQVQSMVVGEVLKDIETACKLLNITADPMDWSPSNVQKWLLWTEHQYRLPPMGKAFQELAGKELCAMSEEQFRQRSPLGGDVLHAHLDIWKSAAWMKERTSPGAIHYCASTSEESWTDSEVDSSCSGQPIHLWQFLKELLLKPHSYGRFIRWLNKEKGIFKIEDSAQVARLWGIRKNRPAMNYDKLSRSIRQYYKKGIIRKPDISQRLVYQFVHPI
# How it was run: as §1
# [6] = molecular target: T5, ETV7 (Homo sapiens, UniProt Q9Y603 1-341)
# T5 sequence: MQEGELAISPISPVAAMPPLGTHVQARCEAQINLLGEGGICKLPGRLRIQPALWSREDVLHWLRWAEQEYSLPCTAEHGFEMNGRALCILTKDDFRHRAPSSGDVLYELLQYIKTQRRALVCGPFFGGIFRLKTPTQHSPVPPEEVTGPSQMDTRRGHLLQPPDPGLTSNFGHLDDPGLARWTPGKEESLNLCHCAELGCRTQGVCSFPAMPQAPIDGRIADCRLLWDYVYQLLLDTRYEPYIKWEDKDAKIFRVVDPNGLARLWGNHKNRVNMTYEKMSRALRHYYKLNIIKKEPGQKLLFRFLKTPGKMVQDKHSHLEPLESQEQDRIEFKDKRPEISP
# How it was run: as §1
# [7] = molecular target: T6, ELF5 (Homo sapiens, UniProt Q9UKW6-2 1-255)
# T6 sequence: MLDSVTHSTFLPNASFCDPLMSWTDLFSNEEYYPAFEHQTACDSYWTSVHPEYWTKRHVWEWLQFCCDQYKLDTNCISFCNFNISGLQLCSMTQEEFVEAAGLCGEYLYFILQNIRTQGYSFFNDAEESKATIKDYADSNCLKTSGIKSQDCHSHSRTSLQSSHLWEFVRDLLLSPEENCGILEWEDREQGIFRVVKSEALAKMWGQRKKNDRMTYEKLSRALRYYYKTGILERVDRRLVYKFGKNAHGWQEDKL
# How it was run: as §1
# [8] = molecular target: T7, ETV3 (Homo sapiens, UniProt P41162-2 1-143)
# T7 sequence: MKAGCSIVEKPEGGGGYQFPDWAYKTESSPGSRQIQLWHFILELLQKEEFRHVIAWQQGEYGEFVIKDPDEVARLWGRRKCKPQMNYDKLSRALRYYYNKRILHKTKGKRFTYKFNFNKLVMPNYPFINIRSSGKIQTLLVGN
# How it was run: as §1
# [9] = molecular target: ETV6 (Homo sapiens, UniProt P41212 1-452)
# How it was run: as §1
# ETV1, sequence (P50549 whole entry, the tested form may be a part): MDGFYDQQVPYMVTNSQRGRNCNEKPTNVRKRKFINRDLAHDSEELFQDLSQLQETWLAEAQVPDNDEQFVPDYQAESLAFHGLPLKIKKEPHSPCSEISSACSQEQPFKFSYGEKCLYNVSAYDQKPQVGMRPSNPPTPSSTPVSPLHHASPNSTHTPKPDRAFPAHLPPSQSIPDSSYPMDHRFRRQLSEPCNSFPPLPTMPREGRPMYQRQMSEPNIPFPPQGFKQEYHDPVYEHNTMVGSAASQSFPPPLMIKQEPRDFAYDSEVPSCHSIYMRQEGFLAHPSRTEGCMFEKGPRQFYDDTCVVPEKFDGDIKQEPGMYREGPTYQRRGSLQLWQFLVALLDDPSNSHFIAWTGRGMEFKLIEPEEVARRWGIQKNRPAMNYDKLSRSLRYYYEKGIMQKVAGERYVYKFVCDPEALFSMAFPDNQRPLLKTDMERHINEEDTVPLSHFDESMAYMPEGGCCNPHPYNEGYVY
# ETV6, sequence (P41212 whole entry): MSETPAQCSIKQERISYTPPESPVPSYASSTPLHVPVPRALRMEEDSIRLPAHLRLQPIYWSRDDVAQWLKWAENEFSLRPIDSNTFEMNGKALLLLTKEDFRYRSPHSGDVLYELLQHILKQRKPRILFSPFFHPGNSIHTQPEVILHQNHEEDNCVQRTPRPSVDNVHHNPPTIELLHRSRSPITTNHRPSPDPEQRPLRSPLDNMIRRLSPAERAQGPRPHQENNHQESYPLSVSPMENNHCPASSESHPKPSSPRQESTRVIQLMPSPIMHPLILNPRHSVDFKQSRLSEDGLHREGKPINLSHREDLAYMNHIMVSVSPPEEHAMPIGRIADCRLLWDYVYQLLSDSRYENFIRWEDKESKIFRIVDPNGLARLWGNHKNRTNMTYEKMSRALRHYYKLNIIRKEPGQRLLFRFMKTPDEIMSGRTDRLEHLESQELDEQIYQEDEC
sequence,measurement,setting,value
AAGCAT,binding signal,[1],"1.04 fold enrichment (6-mer frequency, TF over GST control)"
same,binding signal,[2],"1.19 fold enrichment (6-mer frequency, TF over GST control)"
same,binding signal,[3],"1.09 fold enrichment (6-mer frequency, TF over GST control)"
same,binding signal,[4],"1.2 fold enrichment (6-mer frequency, TF over GST control)"
same,binding signal,[5],"1.08 fold enrichment (6-mer frequency, TF over GST control)"
same,binding signal,[6],"1.14 fold enrichment (6-mer frequency, TF over GST control)"
same,binding signal,[7],"1.06 fold enrichment (6-mer frequency, TF over GST control)"
same,binding signal,[8],"1.13 fold enrichment (6-mer frequency, TF over GST control)"
same,binding signal,[9],"1.14 fold enrichment (6-mer frequency, TF over GST control)"
